SMILES strings stand for the structures. Several values for one entry are separate records, joined by “and”; a condition that tells them apart may be missing. Equal entries are not always repeated. Inconclusive results are not listed. Some structures have more than one record in an assay (separate samples or runs), and their calls can disagree. Activity calls are given as the source filed them. Unless noted, the call rests on the fitted dose curve; in most records, active means well fitted curve in the direction sought with a large enough effect in the repeat runs; inconclusive means weak or mixed curves; inactive means no such curve, though single readings can be large; an effect the other way counts as inactive or inconclusive.

Experiment [1] in a line: qHTS assay to identify aromatase inhibitors - cell viability counter screen (AID 743084).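 Further: cells stimulated with testosterone during compound exposure; nearly all actives have a fitted effect of over 55% in size.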 Further: potency means the concentration at half of the fitted maximal effect. Background: Quantitative high-throughput screening tests each substance at several concentrations.
Experiment [2] is described as follows: qHTS assay to identify small molecule that activate the aryl hydrocarbon receptor (AhR) signaling pathway - cell viability counter screen (AID 743086).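 Further: HepG2 liver cells carrying the AhR DRE luciferase reporter; series mostly up to about 70 µM; nearly all actives have a fitted effect of over 45% in size.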 The gist of the method:
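Cytotoxicity counter screen: CellTiter-Fluor signal (30 min, 37 C) in 4000 HepG2 cells/well carrying the DRE-luciferase reporter, following 24 h compound exposure at 37 C.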

The target in experiment [3] is Peroxisome proliferator-activated receptor gamma (Homo sapiens) (UniProt P37231). In words: qHTS assay to identify small molecule agonists of the peroxisome proliferator-activated receptor gamma (PPARg) signaling pathway (AID 743094; active means well fitted activation curve with a large enough effect in the signal ratio in the repeat runs, not every such curve was filed as active; the % refers to the signal ratio). The gist of the method: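 GeneBLAzer PPARg UAS-bla HEK293H cells were plated, rested 5 h, then exposed to compounds for 17 h at 37C. Beta-lactamase activity was read by LiveBLAzer B/G FRET substrate fluorescence after 1 h at room temperature.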

Experiment [4] has the same target. In words: qHTS assay to identify small molecule antagonists of the peroxisome proliferator-activated receptor gamma (PPARg) signaling pathway (AID 743191; calls by dose curve; further: series mostly up to about 63 µM; nearly all actives have a fitted effect of over 30% in size). The gist of the method:
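Beta-lactamase reporter under UAS control in HEK293H PPARg-bla cells; compound treatment 17 h at 37C. Read-out: fluorescence intensity after 1 h room-temperature incubation with LiveBLAzer B/G FRET substrate.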

A short description of experiment [5]: qHTS assay to identify small molecule antagonists of the peroxisome proliferator-activated receptor gamma (PPARg) signaling pathway - cell viability counter screen (AID 743194). Further: nearly all actives have a fitted effect of over 55% in size. The gist of the method:
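Viability was measured as CellTiter-Glo luminescence in GeneBLAzer PPARg UAS-bla HEK293H cells. These cells had been exposed 17 h at 37 C to compounds together with rosiglitazone at 50 nM final, with the beta-lactamase readout taken in the same wells.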

A short description of experiment [6]: qHTS assay for small molecule agonists of the antioxidant response element (ARE) signaling pathway (AID 743202; active means well fitted activation curve with a large enough effect in the signal ratio in the repeat runs, not every such curve was filed as active; the % refers to the signal ratio; further: potency means the concentration at half of the fitted maximal effect). The gist of the method:
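Quantitative high-throughput format in HepG2 cells bearing an integrated ARE-beta-lactamase reporter. Compound exposure lasted 16 h at 37 C, and fluorescence was read 2 h after adding LiveBLAzer B/G substrate at room temperature.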

A short description of experiment [7]: qHTS assay for small molecule agonists of the antioxidant response element (ARE) signaling pathway - cell viability counter screen (AID 743203; calls by dose curve; further: nearly all actives have a fitted effect of over 55% in size; further: potency means the concentration at half of the fitted maximal effect). The gist of the method:
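ARE-bla HepG2 cells were plated, rested 5 h at 37C/5% CO2, then exposed to compounds in DMSO for 16 h. Viability was read as CellTiter-Glo luminescence after 30 min at room temperature, in the same wells as the ARE screen.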

Experiment [8] is described as follows: qHTS assay for small molecule activators of the heat shock response signaling pathway - cell viability counter screen (AID 743209). Further: nearly all actives have a fitted effect of over 50% in size. The gist of the method: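 HSE-bla HeLa cells plated overnight, then exposed to Tox21 compounds (23 nL in DMSO) for 5 h at 37 C. After the bla reporter read, CellTiter-Glo was added in the same wells and luminescence read after 30 min at room temperature.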

Experiment [9] can be described thus: qHTS assay for small molecule activators of the heat shock response signaling pathway (AID 743210; active means well fitted activation curve with a large enough effect in the signal ratio in the repeat runs, with a control signal flat, not every such curve was filed as active; the % refers to the signal ratio;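 further: HeLa cells with beta-lactamase reporter driven by heat shock elements; series mostly up to about 63 µM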). The gist of the method:
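HeLa HSE-bla cells, overnight plating; cpd in DMSO 5 h, 37 C; LiveBLAzer B/G FRET substrate 2.5 h RT; fluorescence intensity read.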

A short description of experiment [10]: qHTS assay to identify small molecule agonists of the peroxisome proliferator-activated receptor delta (PPARd) signaling pathway - cell viability counter screen (AID 743211). Further: nearly all actives have a fitted effect of over 55% in size. Further: potency means the concentration at half of the fitted maximal effect. The gist of the method: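 Counter screen for cytotoxicity run in parallel with the PPARd reporter screen. Beta-lactamase reporter HEK293H cells exposed to compounds 17 h; ATP-based CellTiter-Glo luminescence quantified viability.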

The target in experiment [11] is Peroxisome proliferator-activated receptor delta (Homo sapiens) (UniProt Q03181). In words: qHTS assay to identify small molecule agonists of the peroxisome proliferator-activated receptor delta (PPARd) signaling pathway (AID 743212; calls by dose curve). The gist of the method:
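HEK293H PPARd-bla cells; 5 h preincubation 37 C/5% CO2; compound (DMSO) 37 C; LiveBLAzer B/G FRET substrate 2 h RT; fluorescence intensity.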

The nature of experiment [12]: qHTS assay to identify small molecule antagonists of the peroxisome proliferator-activated receptor delta (PPARd) signaling pathway - cell viability counter screen (AID 743213). Further: nearly all actives have a fitted effect of over 50% in size. The gist of the method: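 Cytotoxicity counter screen: CellTiter-Glo luminescence read 30 min after addition, in the same wells as the reporter assay. There, PPARd UAS-bla HEK293H cells (3000/well) were treated 17 h at 37 C with compound and 300 nM L165041.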

In experiment [13] the target is Peroxisome proliferator-activated receptor delta (Homo sapiens) (UniProt Q03181). Kind of experiment: qHTS assay to identify small molecule antagonists of the peroxisome proliferator-activated receptor delta (PPARd) signaling pathway (AID 743215; active means well fitted inhibition curve with a large enough effect in the signal ratio in the repeat runs, not every such curve was filed as active; the % refers to the signal ratio;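 further: cells stimulated with agonist L165041 at 300 nM final during compound exposure; series mostly up to about 62 µM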). The gist of the method: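 PPARd-bla HEK293H cells (UAS-bla reporter) preincubated 5 h, then given compound plus 300 nM final L165041 agonist for 17 h at 37 C. Beta-lactamase activity read by LiveBLAzer B/G FRET substrate fluorescence after 2 h at room temperature.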

Experiment [14] can be described thus: qHTS assay to identify small molecule agonists of the farnesoid-X-receptor (FXR) signaling pathway - cell viability counter screen (AID 743218). Further: nearly all actives have a fitted effect of over 45% in size. The gist of the method:
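FXR-UAS-bla HEK 293T cells exposed to compounds for 16 h at 37C. Cytotoxicity read in the same wells by CellTiter-Glo luminescence after 30 min at room temperature, following the beta-lactamase FRET read.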

Experiment [15] concerns the target Vitamin D3 receptor (Homo sapiens) (UniProt P11473). Kind of experiment: qHTS assay to identify small molecule agonists of the vitamin D receptor (VDR) signaling pathway (AID 743222; calls by dose curve). The gist of the method: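 VDR-bla cells plated 4 h at 37 C, then exposed to compounds for 16 h at 37 C. Beta-lactamase reporter activity measured by fluorescence after 2 h room-temperature loading with LiveBLAzer B/G FRET substrate.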

The target is the same in experiment [16]. Kind of experiment: qHTS assay to identify small molecule antagonists of the vitamin D receptor (VDR) signaling pathway (AID 743223; active means well fitted inhibition curve with a large enough effect in the signal ratio in the repeat runs, not every such curve was filed as active; the % refers to the signal ratio). The gist of the method: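 Cells carrying a VDR-driven beta-lactamase reporter (VDR-bla) were co-treated with compound and 3 nM final 1alpha,25-dihydroxyvitamin D3 for 16 h at 37C; reporter activity was measured as FRET substrate fluorescence after 2 h at room temperature.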

For experiment [17], the target named is Aryl hydrocarbon receptor (Homo sapiens) (UniProt P35869). Kind of experiment: qHTS assay to identify small molecule that activate the aryl hydrocarbon receptor (AhR) signaling pathway (AID 743085). Further: nearly all actives have a fitted effect of over 15% in size. Further: potency means the concentration at half of the fitted maximal effect.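 On activation: HG2L7.5c1 human HepG2 liver cells with stably integrated DRE-driven firefly reporter; series mostly up to about 70 µM.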 The gist of the method: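 Compounds were tested in HepG2 hepatocellular carcinoma cells harbouring a stably integrated luciferase gene under control of 20 DREs. Increased reporter signal after 24 h treatment at 37C was taken as AhR activation.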

Experiment [18] can be described thus: qHTS assay to identify small molecule antagonists of the farnesoid-X-receptor (FXR) signaling pathway - cell viability counter screen (AID 743221; active means well fitted cell-killing curve with a large enough effect in the repeat runs, not every such curve was filed as active; further: nearly all actives have a fitted effect of over 50% in size). The gist of the method:
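Multiplexed counter screen: viability of FXR-bla HEK 293T cells under agonist stimulation by chenodeoxycholic acid (50 uM, final) and test compound for 16 h at 37 C, measured by CellTiter-Glo luminescence in the reporter wells.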

The target of experiment [19] is Bile acid receptor (Homo sapiens) (UniProt Q96RI1). In words: qHTS assay to identify small molecule antagonists of the farnesoid-X-receptor (FXR) signaling pathway (AID 743217; active means well fitted inhibition curve with a large enough effect in the signal ratio in the repeat runs, not every such curve was filed as active; the % refers to the signal ratio). The gist of the method: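 FXR-UAS-bla HEK 293T cells (beta-lactamase reporter) given compound plus chenodeoxycholic acid (50 uM final), 16 h at 37C. LiveBLAzer B/G FRET substrate added for 2 h at room temperature; fluorescence read.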

The target is the same in experiment [20]. Kind of experiment: qHTS assay to identify small molecule agonists of the farnesoid-X-receptor (FXR) signaling pathway (AID 743220; active means well fitted activation curve with a large enough effect in the signal ratio in the repeat runs, not every such curve was filed as active; the % refers to the signal ratio). The gist of the method: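 Beta-lactamase reporter under UAS control in GeneBLAzer FXR HEK 293T cells (5000/well) measured with LiveBLAzer FRET substrate after 2 h at room temperature. Compound exposure lasted 16 h at 37C.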

Peroxisome proliferator-activated receptor delta (Homo sapiens), sequence (Q03181 whole entry, looked up): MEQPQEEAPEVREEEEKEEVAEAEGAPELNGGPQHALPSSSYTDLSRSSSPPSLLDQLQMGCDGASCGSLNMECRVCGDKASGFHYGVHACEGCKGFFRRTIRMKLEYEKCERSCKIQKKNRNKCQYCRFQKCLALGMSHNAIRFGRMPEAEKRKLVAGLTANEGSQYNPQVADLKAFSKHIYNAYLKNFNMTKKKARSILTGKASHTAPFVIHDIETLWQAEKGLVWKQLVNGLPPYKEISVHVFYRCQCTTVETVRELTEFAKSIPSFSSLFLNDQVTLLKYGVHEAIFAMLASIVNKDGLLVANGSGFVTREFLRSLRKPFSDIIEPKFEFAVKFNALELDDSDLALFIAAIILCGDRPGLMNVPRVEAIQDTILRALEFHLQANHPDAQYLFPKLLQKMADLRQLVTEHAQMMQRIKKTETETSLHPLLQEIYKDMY
Peroxisome proliferator-activated receptor gamma (Homo sapiens), sequence (P37231 whole entry, looked up): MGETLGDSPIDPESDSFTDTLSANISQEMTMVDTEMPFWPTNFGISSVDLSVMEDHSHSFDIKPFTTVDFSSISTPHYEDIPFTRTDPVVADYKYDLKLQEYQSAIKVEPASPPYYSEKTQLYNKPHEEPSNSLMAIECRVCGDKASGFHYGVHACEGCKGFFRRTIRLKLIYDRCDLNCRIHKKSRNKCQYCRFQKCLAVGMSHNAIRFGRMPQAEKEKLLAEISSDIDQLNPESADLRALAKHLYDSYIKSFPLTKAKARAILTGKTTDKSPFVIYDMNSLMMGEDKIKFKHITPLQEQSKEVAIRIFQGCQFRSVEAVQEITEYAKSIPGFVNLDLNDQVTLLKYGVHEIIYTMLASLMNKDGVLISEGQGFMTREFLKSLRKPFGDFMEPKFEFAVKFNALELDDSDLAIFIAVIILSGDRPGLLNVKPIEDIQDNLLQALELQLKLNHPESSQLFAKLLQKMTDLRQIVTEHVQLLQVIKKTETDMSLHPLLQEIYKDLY
Aryl hydrocarbon receptor (Homo sapiens), sequence (P35869 whole entry, looked up): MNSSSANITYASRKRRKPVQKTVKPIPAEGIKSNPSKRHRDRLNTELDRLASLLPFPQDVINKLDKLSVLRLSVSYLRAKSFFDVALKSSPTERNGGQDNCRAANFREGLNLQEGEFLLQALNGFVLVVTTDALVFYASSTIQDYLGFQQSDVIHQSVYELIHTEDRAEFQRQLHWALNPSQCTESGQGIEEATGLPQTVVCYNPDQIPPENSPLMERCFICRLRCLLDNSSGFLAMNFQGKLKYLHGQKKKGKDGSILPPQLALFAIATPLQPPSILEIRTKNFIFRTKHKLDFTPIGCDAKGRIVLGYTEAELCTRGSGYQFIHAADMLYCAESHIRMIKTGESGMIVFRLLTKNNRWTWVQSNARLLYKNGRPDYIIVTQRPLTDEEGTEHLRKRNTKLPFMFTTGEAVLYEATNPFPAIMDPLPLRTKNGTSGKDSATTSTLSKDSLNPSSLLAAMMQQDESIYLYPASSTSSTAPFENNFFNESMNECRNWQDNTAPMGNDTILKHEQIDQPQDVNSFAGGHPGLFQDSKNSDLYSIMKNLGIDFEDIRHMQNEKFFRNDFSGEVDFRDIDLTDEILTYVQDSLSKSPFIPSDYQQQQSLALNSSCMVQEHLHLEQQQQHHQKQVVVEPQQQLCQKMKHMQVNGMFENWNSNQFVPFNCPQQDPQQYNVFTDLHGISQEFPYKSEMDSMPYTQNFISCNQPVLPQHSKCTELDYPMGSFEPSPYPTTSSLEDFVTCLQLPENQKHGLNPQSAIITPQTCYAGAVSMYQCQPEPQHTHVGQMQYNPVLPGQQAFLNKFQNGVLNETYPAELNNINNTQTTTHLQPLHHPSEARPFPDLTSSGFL
Bile acid receptor (Homo sapiens), sequence (Q96RI1 whole entry, looked up): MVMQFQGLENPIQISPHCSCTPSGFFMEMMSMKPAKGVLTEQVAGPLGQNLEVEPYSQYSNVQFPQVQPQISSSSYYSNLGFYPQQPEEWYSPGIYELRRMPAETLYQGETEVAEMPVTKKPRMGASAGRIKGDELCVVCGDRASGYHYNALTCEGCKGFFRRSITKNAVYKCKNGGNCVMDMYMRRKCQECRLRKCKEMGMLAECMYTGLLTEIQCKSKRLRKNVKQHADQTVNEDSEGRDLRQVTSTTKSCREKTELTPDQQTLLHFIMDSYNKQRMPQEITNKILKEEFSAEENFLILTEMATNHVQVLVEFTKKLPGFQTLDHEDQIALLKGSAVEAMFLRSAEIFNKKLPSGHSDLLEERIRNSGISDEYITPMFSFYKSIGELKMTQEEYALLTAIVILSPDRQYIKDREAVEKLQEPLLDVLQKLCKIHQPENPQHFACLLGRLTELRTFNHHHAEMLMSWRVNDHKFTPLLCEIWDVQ
Vitamin D3 receptor (Homo sapiens), sequence (P11473 whole entry, looked up): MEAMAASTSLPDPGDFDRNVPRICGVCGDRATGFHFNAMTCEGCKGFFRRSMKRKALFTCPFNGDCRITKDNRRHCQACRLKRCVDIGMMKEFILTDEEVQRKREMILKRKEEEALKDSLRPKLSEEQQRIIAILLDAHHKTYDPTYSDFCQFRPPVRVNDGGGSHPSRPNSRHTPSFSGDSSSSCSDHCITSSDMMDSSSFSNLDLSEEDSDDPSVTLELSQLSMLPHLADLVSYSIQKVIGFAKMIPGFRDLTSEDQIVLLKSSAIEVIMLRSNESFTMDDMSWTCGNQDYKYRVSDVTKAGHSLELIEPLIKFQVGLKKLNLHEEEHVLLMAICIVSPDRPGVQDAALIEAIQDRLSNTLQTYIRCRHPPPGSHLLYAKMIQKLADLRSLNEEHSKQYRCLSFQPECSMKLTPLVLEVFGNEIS

Regarding `CCCCCCCCCCCCCO`, the Potency result in [1], in [2], in [4], in [5], in experiment [6] and in experiment [7] was “inactive” throughout. Also, the Potency entry in [8], in experiment [10], in [12] and in experiment [14] was “inactive” each time. The call in [3], in experiment [9], in [11], in experiment [13], in [15] and in [16] was inactive.
For the compound `C1COCCN1`, the Potency entry in [1], in [17], in [2], in experiment [5], in [6] and in experiment [7] was “inactive” each time. Further, the Potency result in experiment [8], in [10], in experiment [12], in experiment [14] and in [18] was “inactive” in each case. Further, the compound was classed as inactive in experiment [9], in experiment [11], in experiment [13], in experiment [15] and in experiment [16].
As to `Nc1cc(Cl)c(N)c(Cl)c1`, the Potency entry in experiment [1], in [2], in [4], in experiment [5], in [7] and in experiment [8] was “inactive” each time. The Potency entry in experiment [10], in [12], in experiment [19] and in experiment [14] was “inactive” in each case. Moreover, the call in [3], in experiment [9], in [11], in experiment [13], in [20] and in experiment [15] was inactive. For the same compound, the Potency in experiment [6] was 27.3 µM (active).
As to `O=S1(=O)CCCO1`, the Potency result in experiment [1], in [2], in experiment [4], in experiment [5], in experiment [6] and in experiment [7] was “inactive” throughout. For the same compound, the Potency entry in [8], in experiment [10], in experiment [12], in [14] and in experiment [18] was “inactive” each time. The outcome in experiment [3], in [9], in experiment [11], in [15] and in [16] was inactive.
As to `Cc1ccc(N)c([N+](=O)[O-])c1`, the Potency result in experiment [1], in experiment [2], in [4], in experiment [5], in [6] and in experiment [7] was “inactive” in each case. In addition, the Potency entry in experiment [8], in [10], in experiment [12], in experiment [14] and in experiment [18] was “inactive” in each case. Moreover, the compound was called inactive in experiment [3], in experiment [9], in experiment [11], in experiment [13], in experiment [15] and in experiment [16].
Consider `C=C[Si](OCCOC)(OCCOC)OCCOC`, for which the Potency result in experiment [1], in [2], in experiment [4], in experiment [5], in experiment [6] and in [7] was “inactive” throughout. Also, the Potency entry in experiment [8], in experiment [10], in experiment [12], in [19], in [14] and in experiment [18] was “inactive” in each case. The call in [3], in experiment [9], in [11], in experiment [13], in experiment [20] and in experiment [15] was inactive. Also, the compound was called inactive in [16].
As for `CC(=O)O[C@]1(C(C)=O)CC[C@H]2[C@@H]3C=C(Cl)C4=CC(=O)CC[C@]4(C)[C@H]3CC[C@@]21C`, the Potency result in experiment [1], in experiment [17], in [2], in experiment [8], in [12] and in [14] was “inactive” in each case. In experiment [18], the Potency result is “inactive”. The call in [9] and in experiment [13] was inactive. The Potency in [10] was 48.9 µM (active) and inactive.
As to `Nc1ccc(N)c(Cl)c1`, the Potency in experiment [1] was 61 µM (active) and inactive; in experiment [17], 54.4 µM (active) and 15.4 µM (active); in experiment [6] it was 27.3 µM (active); in experiment [7], 68.5 µM (active) and inactive. Further, the Potency entry in experiment [2], in [5], in [8], in experiment [10], in experiment [12] and in experiment [14] was “inactive” in each case. Further, in experiment [18], the Potency entry was “inactive”. The outcome in experiment [11], in [13] and in experiment [15] was inactive.

The record behind these values is PubChem BioAssay (Tox21).
